High-throughput results (PubChem BioAssay)
This excerpt belongs to a sample that is enriched for hits.
STK33 inh: STK33 kinase inhibitors, primary screen, biochemical, luminescence, ADP-Glo, MBP substrate; AID 2322, 2010; inhibition, % at 12.5 µM; hit rate 0.44% among 27,000; in the data active = inhibition above about 20%; inconclusive = no clear call, values can overlap the other calls
Target sequence (Q9BYT3 whole entry, looked up): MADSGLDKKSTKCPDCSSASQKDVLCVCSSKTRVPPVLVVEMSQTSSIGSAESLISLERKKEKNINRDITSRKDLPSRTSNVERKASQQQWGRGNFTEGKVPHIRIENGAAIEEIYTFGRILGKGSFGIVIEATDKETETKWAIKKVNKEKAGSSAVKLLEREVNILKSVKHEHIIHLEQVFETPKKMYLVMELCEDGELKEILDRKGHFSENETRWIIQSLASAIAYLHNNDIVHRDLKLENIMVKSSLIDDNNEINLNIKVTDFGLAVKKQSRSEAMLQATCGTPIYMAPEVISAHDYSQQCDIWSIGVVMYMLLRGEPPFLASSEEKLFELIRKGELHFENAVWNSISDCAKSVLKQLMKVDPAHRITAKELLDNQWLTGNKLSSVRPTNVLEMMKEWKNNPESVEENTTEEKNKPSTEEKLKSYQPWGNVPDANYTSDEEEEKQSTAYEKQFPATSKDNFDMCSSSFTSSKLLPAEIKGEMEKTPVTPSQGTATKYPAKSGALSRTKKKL
PD-1 reversal: activators reversing PD-1 mediated T-cell inhibition, primary screen, luminescence, primary human CD4 T cells, PD-L1 beads; CellTiter-Glo 96 h; activation, % (concentration not given with the values); 29,000 tested, under 10 active; call rule not given here;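 also: 0% = median vehicle wells and 100% = positive control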
NOMO-1 viab: NOMO-1 AML cell viability reduction, primary screen, STK33 inhibitor project, CellTiter-Glo luminescence | NOMO-1 AML viability, 72 h | AID 2330, 2010 | hit rate 7.5% among 37,000 | inhibition, % (no concentration beside the values); in the data active = inhibition above about 80%; inconclusive = no clear call, values can overlap the other calls
Starred values were filed as active, the others as inactive.

`O=C1C=C2C=C[C@@H]3C[C@@]2(O1)[C@H]1CCCCN31` gave STK33 inh 3 and NOMO-1 viab 91*.
`C/C=C(/C)C(=O)O[C@H]1C(C)=C2[C@H]([C@@H]1OC(=O)CCCCC)[C@@](C)(OC(C)=O)C[C@H](OC(=O)CCC)[C@@]1(O)[C@H]2OC(=O)[C@@]1(C)O` gave STK33 inh 2, PD-1 reversal -42 and NOMO-1 viab 99*.
Screening CC(=O)OC[C@]12CCC(C)=C[C@H]1O[C@@H]1[C@H](O)[C@@H](OC(C)=O)[C@@]2(C)[C@]12CO2 returned STK33 inh 2, PD-1 reversal -10 and NOMO-1 viab 109*.
`OC[C@H]1O[C@@H](Oc2ccc(/C=C/c3cc(O)cc(O)c3)cc2O)[C@H](O)[C@@H](O)[C@@H]1O` gave STK33 inh -1.
O=C(NC(=O)c1c(F)cccc1F)Nc1cc(Cl)c(OC(F)(F)C(F)C(F)(F)F)cc1Cl (stereo unspecified) was read as STK33 inh 1 and NOMO-1 viab 18.
For Cc1ccc(-c2nc3ccc(C)cn3c2CC(=O)N(C)C)cc1 the results were STK33 inh -1 and NOMO-1 viab -12.
CCc1nc2ccccc2c(=O)n1-c1ccccc1Cl was read as PD-1 reversal 1 and NOMO-1 viab 104*.
For O=C(c1ccccc1)N1CC2CC(C1)c1cccc(=O)n1C2 (stereo unspecified) the results were PD-1 reversal -1 and NOMO-1 viab 16.
For CC1=CC(=O)C2=C(C)C[C@H](O)[C@@H]3[C@H](OC(=O)[C@@H]3C)[C@@H]12 the results were STK33 inh 0.
For C/C=C\C(=O)O[C@@H]1C[C@H]2O[C@@H]3C=C(C)C(=O)C[C@]3(C)[C@]1(C)[C@]21CO1 the results were STK33 inh 1, PD-1 reversal -9 and NOMO-1 viab 122*.
CO[C@H](C)C(O)(C(=O)OCC1=CCN2CC[C@H](O)[C@@H]12)C(C)C (stereo partly specified) was read as STK33 inh -13 and NOMO-1 viab -7.
`O=C1NC(=O)C(=Cc2cn(Cc3ccccc3)c3ccccc23)C(=O)N1` gave PD-1 reversal -2 and NOMO-1 viab 126*.
COc1c2c(c(CC=C(C)C)c3oc(=O)c(-c4ccc(O)cc4)c(O)c13)OC(C)(C)C=C2 was read as STK33 inh -2 and NOMO-1 viab 23.
Screening CNc1ccc2oc(C[C@@H]3OC4(CC[C@@H]3C)O[C@H](C(C)C(=O)c3ccc[nH]3)[C@H](C)C[C@H]4C)nc2c1C(=O)O (stereo partly specified) returned STK33 inh 1 and NOMO-1 viab 120*.
`COc1cc2c(cc1-c1cc3cc4ccoc4cc3oc1=O)OCO2` gave STK33 inh 0 and NOMO-1 viab 5.
C[C@H](CO)N1C[C@H](C)[C@@H](CN(C)C(=O)Oc2ccc3ccccc3c2)OCc2cn(nn2)CCCC1=O was read as STK33 inh 0.
Screening Cc1cc(OC(=O)c2cccs2)c2c3c(c(=O)oc2c1)CCC3 returned PD-1 reversal 0 and NOMO-1 viab 9.
For CC(C)(C)c1cc(C=C(C#N)C#N)cc(Br)c1O the results were STK33 inh 5, PD-1 reversal 0 and NOMO-1 viab 57.
Screening N#CC(C#N)=NNc1ccc(OC(F)(F)F)cc1 returned STK33 inh 5, PD-1 reversal -50 and NOMO-1 viab 141*.
`C=C1C([C@]2(C)C(CC(=O)OC)[C@@](C)(COC(C)=O)OC(=O)C[C@@H]2OC(C)=O)[C@@H](OC=O)[C@H](OC(=O)C(OC(C)=O)C(C)CC)[C@@]2(C)[C@H](c3ccoc3)CC(=O)C12O` (stereo partly specified) gave STK33 inh -2 and NOMO-1 viab -3.
CC[C@]12C=CCN3CC[C@@]4(c5ccc(OC)cc5N(C)[C@H]4[C@@](O)(C(=O)OC)[C@@H]1OC(C)=O)[C@@H]32 was read as STK33 inh 0, PD-1 reversal -1 and NOMO-1 viab 19.
`O=C(Nc1ccc2c(C(F)(F)F)cc(=O)oc2c1)c1cc(Cl)cc(Cl)c1` gave PD-1 reversal 1 and NOMO-1 viab 122*.
CC(C)(C)C(=O)C(Oc1ccc(Cl)cc1)n1cncn1 (stereo unspecified) was read as STK33 inh -17 and NOMO-1 viab 5.
For C=C1C(=O)O[C@@H]2[C@H]3C(=C)[C@@H](O)C[C@H]3C(=C)C[C@@H](O)[C@@H]12 the results were STK33 inh inconclusive, PD-1 reversal -5 and NOMO-1 viab 113*.
Oc1ccc(C2(c3ccc(O)cc3)CCCCC2)cc1 was read as PD-1 reversal 0 and NOMO-1 viab 27.
Screening C/C=C\C(C)=C\[C@H](C)C(=O)C[C@H](O)CC1CC(=O)NC(=O)C1 returned STK33 inh -8, PD-1 reversal 0 and NOMO-1 viab 77.
For Cc1ccc(OC(=O)N(C)C[C@@H]2OCc3cnnn3CCCC(=O)N([C@@H](C)CO)C[C@@H]2C)cc1 the results were STK33 inh -3.
`CC1=C[C@H]2[C@]3(O)[C@H](C)[C@@H](O)[C@@]4(O)[C@H]([C@@H]3C=C(CO)C[C@]2(O)C1=O)C4(C)C` gave STK33 inh -2, PD-1 reversal 1 and NOMO-1 viab 1.
For C/C=C/[C@@H]1[C@H]2C[C@@H](C)CC[C@@H]2C(C)=C[C@H]1C(=O)c1c(O)c(-c2ccc(O)cc2)c[nH]c1=O the results were STK33 inh -9, PD-1 reversal -1 and NOMO-1 viab 52.
CCOP(=S)(OCC)SCSP(=S)(OCC)OCC was read as STK33 inh -3 and NOMO-1 viab 6.
Screening CO[C@H]1[C@H](O)[C@H](O[C@H]2CC[C@]3(C)C4CC[C@]5(C)[C@H](C6=CC(=O)OC6)CC[C@]5(O)C4CC[C@@H]3C2)O[C@@H](C)[C@@H]1O[C@@H]1O[C@H](CO[C@@H]2O[C@H](CO)[C@@H](O)[C@H](O)[C@H]2O)[C@@H](O)[C@H](O)[C@H]1O (stereo partly specified) returned STK33 inh -3, PD-1 reversal -12 and NOMO-1 viab 119*.
COc1ccc2c3c1O[C@H]1[C@@H](O)CC=C4[C@@H](C2)N(C)CC[C@]431 was read as STK33 inh -3 and NOMO-1 viab 13.
Screening C=C(C)C1Cc2c(ccc3c(=O)c4c(oc23)COc2cc(OC)c(OC)cc2-4)O1 (stereo unspecified) returned STK33 inh 0 and NOMO-1 viab -9.
`O=c1c2ccccc2[nH]c(=S)n1-c1ccc(Cl)c(Cl)c1` gave PD-1 reversal 1 and NOMO-1 viab 29.
CCOC(=O)CN1C(=O)CC(C[C@@H](O)C2C[C@@H](C)C[C@H](C)C2=O)CC1=O (stereo partly specified) was read as STK33 inh -2, PD-1 reversal 3 and NOMO-1 viab -10.
Screening CC(=O)O[C@H]1C[C@H](O[C@H]2[C@@H](O)C[C@H](O[C@H]3[C@@H](O)C[C@H](O[C@H]4CC[C@@]5(C)C(CCC6C5C[C@@H](O)[C@]5(C)[C@@H](C7=CC(=O)OC7)CC[C@]65O)C4)O[C@@H]3C)O[C@@H]2C)O[C@H](C)[C@H]1O[C@@H]1O[C@H](CO)[C@@H](O)[C@H](O)[C@H]1O (stereo partly specified) returned STK33 inh -3 and NOMO-1 viab 107*.
Screening C=CC(C)(C)[C@@]12C[C@H]3C(=O)N/C(=C\c4cnc[nH]4)C(=O)N3[C@@H]1Nc1ccccc12 returned STK33 inh -6, PD-1 reversal 0 and NOMO-1 viab 3.
